This is an account of results in paper PMC11062922 (Nature Chemical Biology, 2023).

What all share (parameters): species or system human, MV4-11 + K-562 + COLO205 + SK-N-BE2 + OVCAR-8
In one assay the test system is MARK4. Conditions: read-out: apparent Kd, n = 1.
The subject of the next assay is MYLK3. Conditions: read-out: apparent Kd, n = 1.
Another assay has as its system PRKAA1. The settings on record: read-out: apparent Kd; compound concentrations:100 nM and 1000 nM (sheet 'Samples'); n = 1.
Another assay deals with PRKAG1. The settings on record: read-out: apparent Kd, n = 1.
A further assay relates to PRKCD. The settings on record: read-out: apparent Kd, n = 1.
A further assay relates to PRKCQ. Conditions: read-out: apparent Kd, n = 1.
For the next assay, the system named is PRKD2. Conditions: read-out: apparent Kd, n = 1.
The next assay has as its system PRKD3. Conditions: read-out: apparent Kd; compound concentrations:100 nM and 1000 nM (sheet 'Samples'); n = 1.
A further assay concerns PTK2B. The settings on record: read-out: apparent Kd; compound concentrations:100 nM and 1000 nM (sheet 'Samples'); n = 1.
The subject of a further assay is RPS6KA6. Conditions: read-out: apparent Kd, n = 1.
A further assay deals with STK10. The settings on record: read-out: apparent Kd; compound concentrations:100 nM and 1000 nM (sheet 'Samples'); n = 1.
A further assay concerns CDKL5. The settings on record: read-out: apparent Kd, compound concentrations: 100 nM and 1000 nM (sheet 'Samples'), n = 1.
The next assay concerns DYRK1A. Conditions: read-out: apparent Kd, compound concentrations: 100 nM and 1000 nM (sheet 'Samples'), n = 1.
A further assay relates to PIP4K2C. The settings on record: read-out: apparent Kd, n = 1.
The test system of the next assay is PTK2. Conditions: read-out: apparent Kd, n = 1.
In the next assay the test system is CDK7. The settings on record: read-out: apparent Kd; compound concentrations:100 nM and 1000 nM (sheet 'Samples'); n = 1.
The next assay relates to ERCC2. Conditions: read-out: apparent Kd; compound concentrations:100 nM and 1000 nM (sheet 'Samples'); n = 1.
The subject of a further assay is FER. The settings on record: read-out: apparent Kd; compound concentrations:100 nM and 1000 nM (sheet 'Samples'); n = 1.
A further assay relates to PLK4. Conditions: read-out: apparent Kd, n = 1.
The subject of the next assay is LATS1. The settings on record: read-out: apparent Kd, n = 1.
[1] abbreviates: compound concentrations:100 nM and 1000 nM (sheet 'Samples').

SMILES strings stand for the structures. Read-outs that look alike come from different tables or passages of the source.

As to `O=C(O)C(F)(F)F.O=c1[nH]ccc2nc(N[C@@H]3CCNC3)nc(Nc3cc(Cl)cc(Cl)c3)c12` [GSK2188764A], the potency estimated from few doses in the assay on MARK4 (setting [1]) is 122 nM; in the assay on MYLK3 (setting [1]), 184 nM; with PRKAA1, 799 nM; in the assay on PRKAG1 (setting [1]) it was 799 nM; with PRKCD (setting [1]), 222 nM; in the assay with PRKCQ (setting [1]), 2080 nM. Besides, the potency estimated from few doses is 1300 nM in the assay on PRKD2 (setting [1]); 1470 nM in the assay with PRKD3; 46.7 nM with PTK2B; 618 nM with RPS6KA6 (setting [1]); 992 nM in the assay with STK10.

For `COc1cc(Nc2nccc(-c3cnn4ncccc34)n2)cc(OC)c1` [GW801372X], the potency estimated from few doses in the assay on CDKL5 (CATDS: 4.3388944669180397E-2) was 141 nM; in the assay on DYRK1A (CATDS: 3.9916528669642001E-2), 170 nM; in the assay on PIP4K2C (compound concentrations: 100 nM and 1000 nM (sheet 'Samples'), CATDS: 2.38914066508359E-2), 648 nM; with PTK2 (compound concentrations: 100 nM and 1000 nM (sheet 'Samples'), CATDS: 2.4454982719063802E-2), 604 nM.

On to `CS(=O)(=O)CCn1c(=O)c(Oc2ccc(F)cc2F)cc2cnc(NC3CCOCC3)nc21` [RO5027956-000], for which the potency estimated from few doses was 349 nM in the assay with CDK7; 317 nM in the assay with ERCC2; 431 nM with FER; 1950 nM in the assay on MARK4 (setting [1]); 462 nM with PIP4K2C (setting [1]); 568 nM in the assay with PLK4 (setting [1]). Also, the potency estimated from few doses is 1210 nM in the assay on PRKAA1; 812 nM with PRKAG1 (setting [1]); 998 nM in the assay on PRKCQ (setting [1]); 417 nM in the assay on PTK2B; 814 nM with PTK2 (setting [1]); 506 nM with RPS6KA6 (setting [1]). The potency estimated from few doses in the assay with STK10 was 2320 nM.

Regarding `Cl.Cl.NC(CNC(=O)c1cc(Br)c(-c2ccnc3[nH]ccc23)s1)c1ccccc1.NC(CNC(=O)c1cc(Br)c(-c2ccnc3[nH]ccc23)s1)c1ccccc1` (stereo not shown) [GSK1322949A], the potency estimated from few doses with CDKL5 (CATDS: 2.6362691965297801E-2) is 1670 nM; with DYRK1A (CATDS: 2.3831773073254899E-2), 2230 nM; in the assay with PTK2 (compound concentrations: 100 nM and 1000 nM (sheet 'Samples'), CATDS: 3.2827232082793402E-2) it was 993 nM.

Consider `CNCC#Cc1c(F)ccc2c1/C(=C/c1[nH]ccc1OC)C(=O)N2.Cl` [RO0281601-001], for which the potency estimated from few doses in the assay with CDKL5 (CATDS: 0.30453752260001898) is 9.43 nM; in the assay with LATS1 (compound concentrations: 100 nM and 1000 nM (sheet 'Samples'), CATDS: 3.7561417632614502E-2), 394 nM; in the assay with MARK4 (compound concentrations: 100 nM and 1000 nM (sheet 'Samples'), CATDS: 2.40121909495257E-2) it was 1380 nM; in the assay with MYLK3 (compound concentrations: 100 nM and 1000 nM (sheet 'Samples'), CATDS: 6.4458343159200099E-2), 121 nM.

For `Cc1cccc(Nc2nc(N[C@H]3CCNC3)ncc2C(N)=O)c1.Cl` [GSK2197149A], the potency estimated from few doses in the assay on MYLK3 (setting [1]) was 2040 nM; in the assay on PRKD2 (setting [1]), 1170 nM; in the assay with PRKD3 it was 1890 nM.

In the case of `CCn1c(-c2cccnc2O)nc2cnccc21` [SB-736715], the potency estimated from few doses with DYRK1A (CATDS: 1.19408465116969E-2) was 2220 nM; with PIP4K2C (compound concentrations: 100 nM and 1000 nM (sheet 'Samples'), CATDS: 1.9889508399788002E-2) it was 761 nM; in the assay on PLK4 (compound concentrations: 100 nM and 1000 nM (sheet 'Samples'), CATDS: 1.6109346407018599E-2) it was 1120 nM; in the assay with PRKAG1 (compound concentrations: 100 nM and 1000 nM (sheet 'Samples'), CATDS: 1.40543588651099E-2) it was 1490 nM; in the assay on PRKCD (compound concentrations: 100 nM and 1000 nM (sheet 'Samples'), CATDS: 1.16308056787147E-2) it was 2390 nM; with PRKD2 (compound concentrations: 100 nM and 1000 nM (sheet 'Samples'), CATDS: 1.32694977387129E-2) it was 1700 nM. Besides, in the assay with RPS6KA6 (compound concentrations: 100 nM and 1000 nM (sheet 'Samples'), CATDS: 1.6792269740451799E-2), the potency estimated from few doses was 1030 nM.

In the case of `Cc1cc(-c2ccnc(Nc3cccc(C#N)c3)n2)cc(C)c1O` [GSK1440913A], the potency estimated from few doses in the assay with PIP4K2C (compound concentrations: 100 nM and 1000 nM (sheet 'Samples'), CATDS: 0.18719100340522599) is 168 nM.

`NCC(NC(=O)c1cc(-c2cn[nH]c2)c(-c2ccnc3[nH]ccc23)s1)c1ccccc1.NCC(NC(=O)c1cc(-c2cn[nH]c2)c(-c2ccnc3[nH]ccc23)s1)c1ccccc1.O=C(O)C(F)(F)F.O=C(O)C(F)(F)F` (stereo not shown) [GSK1325775A]: the potency estimated from few doses was 712 nM in the assay with PRKCD (compound concentrations: 100 nM and 1000 nM (sheet 'Samples'), CATDS: 4.2478831197515603E-2); 2040 nM in the assay with PRKCQ (compound concentrations: 100 nM and 1000 nM (sheet 'Samples'), CATDS: 3.02069836024773E-2).

For the compound `CC(C)Oc1ccc2c(-c3ccnc(Nc4ccc(N5CCN(C)CC5)cc4)n3)cnn2n1` [GW696155X], the potency estimated from few doses is 1500 nM in the assay on LATS1 (setting [1]); 1800 nM with MARK4 (setting [1]); 506 nM in the assay on PLK4 (setting [1]); 482 nM with PRKD2 (setting [1]); 1110 nM with PRKD3.

Consider `CNc1cc(-c2ccc3c(N)n[nH]c3c2)nc(N)n1` [GSK2224810A], for which the potency estimated from few doses was 457 nM with MYLK3 (setting [1]) and 899 nM in the assay with RPS6KA6 (setting [1]).

As for `c1cnn2ncc(-c3ccnc(Nc4ccc5c(c4)OCCO5)n3)c2c1` [GW806290X], the potency estimated from few doses in the assay with CDKL5 (CATDS: 7.1122593361459902E-2) was 94.8 nM; in the assay with DYRK1A (CATDS: 2.4296257212368499E-2), 1020 nM; in the assay with MYLK3 (compound concentrations: 100 nM and 1000 nM (sheet 'Samples'), CATDS: 2.0905091895042499E-2), 1690 nM; with PIP4K2C (compound concentrations: 100 nM and 1000 nM (sheet 'Samples'), CATDS: 7.0230989511161995E-2) it was 96.8 nM; in the assay with PRKCD (compound concentrations: 100 nM and 1000 nM (sheet 'Samples'), CATDS: 2.1059848271292699E-2), 1650 nM.

Take `CN(c1ccc(NC(=O)NCCN2CCOCC2)cc1)c1ccnc(Nc2ccc(CS(C)(=O)=O)cc2)n1.Cl` [GW830365A]: the potency estimated from few doses with PLK4 (compound concentrations: 100 nM and 1000 nM (sheet 'Samples'), CATDS: 4.9779081320457601E-2) is 1320 nM.
